Counter-ions that a name gives are not always drawn. ± gives the standard deviation of the averaged measurements.
Tests used:
Test in all cases: growth (OD600 after 10 h); higher = more growth (less inhibition)
[1] = system: E. coli TESEC Alr+ wild-type control; settings: compound 0.1 mM; raw OD600 reference: median of DMSO wells 0.241, cell-free background 0.041
Description: (§1)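 TESEC Mtb Alr E. coli, or the Alr+ wild-type control, in 384-well plates with Prestwick library compounds at 0.1 mM and 1% DMSO, across arabinose induction levels of 1E3 to 1E7 nM. Growth is read as OD600 after 10 h at 37 °C in triplicate biological replicates.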

[2] = system: E. coli TESEC Mtb Alr; settings: compound 0.1 mM
Description: as §1

[3] = system: E. coli TESEC Mtb Asd; settings: compound 0.1 mM
Description: (§2)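 TESEC E. coli strains in which the native enzyme is deleted and replaced by arabinose-inducible Mtb Asd, DapB, CysH or TrpD, each grown in its selective medium. Strains were screened against the Prestwick library at 0.1 mM and 1% DMSO in 384-well format at low and high arabinose induction. Growth is read as OD600 after 10 h in triplicate.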

[4] = system: E. coli TESEC Mtb DapB; settings: compound 0.1 mM
Description: as §2

[5] = system: E. coli TESEC Alr+ wild-type control; settings: compound 0.1 mM; raw OD600 reference: median of DMSO wells 0.49, cell-free background 0.052
Description: (§3)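 TESEC Mtb Alr E. coli (ΔaraC ΔtolC ΔentC Δalr ΔdadX, arabinose-inducible Mtb Alr) or the Alr+ wild-type control strain, grown in defined M9-fructose medium without D-alanine in 96-well plates with Prestwick library compounds at 0.1 mM and 1% DMSO. Low Alr induction is 0.1 µM arabinose and high induction is 10 mM arabinose.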

[6] = system: E. coli TESEC Mtb Alr; settings: compound 0.1 mM; remark: listed apart in the source
Description: as §3

[7] = arabinose 1000 nM, raw OD600 reference: median of DMSO wells 0.294, cell-free background 0.041
[8] = arabinose 10000 nM, raw OD600 reference: median of DMSO wells 0.264, cell-free background 0.041
[9] = arabinose 100000 nM, raw OD600 reference: median of DMSO wells 0.201, cell-free background 0.041
[10] = arabinose 1000000 nM, raw OD600 reference: median of DMSO wells 0.193, cell-free background 0.041
[11] = arabinose 10000000 nM, raw OD600 reference: median of DMSO wells 0.146, cell-free background 0.041
[12] = arabinose induction (level): High, raw OD600 reference: median of DMSO wells 0.331, cell-free background 0.041
[13] = arabinose induction (level): Low, raw OD600 reference: median of DMSO wells 0.417, cell-free background 0.041
[14] = arabinose induction (level): High, raw OD600 reference: median of DMSO wells […], cell-free background 0.041
[15] = arabinose induction (level): Low, raw OD600 reference: median of DMSO wells 0.227, cell-free background 0.041
[16] = arabinose 100 nM, raw OD600 reference: median of DMSO wells 0.413, cell-free background 0.052
[17] = arabinose 10000000 nM, raw OD600 reference: median of DMSO wells […], cell-free background 0.052

CC(=O)c1ccc2c(c1)N(CCCN1CCC(CCO)CC1)c1ccccc1S2 [Piperacetazine] was tested, and the growth [1] was 0.161 ± 0.0078, the growth [2, 7] was 0.183 ± 0.0095 and the growth [2, 8] was 0.276 ± 0.015. For the same compound, the growth [2, 9] was 0.222 ± 0.0061, the growth [2, 10] was 0.115 ± 0.0049 and the growth [2, 11] was 0.133 ± 0.0052. It also gave a growth [3, 12] of 0.175 ± 0.0042, a growth [3, 13] of 0.222 ± 0.015 and a growth [4, 14] of 0.203 ± 0.016. The growth [4, 15] was 0.243 ± 0.023, the growth [5] was 0.405 ± 0.0056 and the growth [6, 16] was 0.3984 ± 0.0027. For the same compound, the growth [6, 17] was 0.27 ± 0.039.
Work on CC(O)(P(=O)(O)O)P(=O)(O)O [Etidronic acid, disodium salt] yielded a growth [1] of 0.261 ± 0.021, a growth [2, 7] of 0.331 ± 0.0087 and a growth [2, 8] of 0.275 ± 0.0062. It also gave a growth [2, 9] of 0.20943 ± 0.00012, a growth [2, 10] of 0.184 ± 0.0041 and a growth [2, 11] of 0.159 ± 0.003. The growth [3, 12] was 0.474 ± 0.015, the growth [3, 13] was 0.426 ± 0.068 and the growth [4, 14] was 0.216 ± 0.003. The growth [4, 15] was 0.26 ± 0.015, the growth [5] was 0.578 ± 0.046 and the growth [6, 16] was 0.415 ± 0.021. It also gave a growth [6, 17] of 0.261 ± 0.056.
In the case of CC(=O)Oc1cc(C(F)(F)F)ccc1C(=O)O [Triflusal], the growth [1] is reported as 0.224 ± 0.0053, the growth [2, 7] is reported as 0.275 ± 0.0064 and the growth [2, 8] is reported as 0.259 ± 0.0086. For the same compound, the growth [2, 9] was 0.186 ± 0.019, the growth [2, 10] was 0.177 ± 0.0042 and the growth [2, 11] was 0.14 ± 0.004. For the same compound, the growth [3, 12] was 0.218 ± 0.009, the growth [3, 13] was 0.367 ± 0.082 and the growth [4, 14] was 0.207 ± 0.0034. It also gave a growth [4, 15] of 0.206 ± 0.015, a growth [5] of 0.555 ± 0.033 and a growth [6, 16] of 0.376 ± 0.011. The growth [6, 17] was 0.315 ± 0.011.
CCCC(CCC)C(=O)O [Valproic acid] gave a growth [1] of 0.241 ± 0.0026, a growth [2, 7] of 0.293 ± 0.0086 and a growth [2, 8] of 0.2722 ± 0.00032. For the same compound, the growth [2, 9] was 0.22 ± 0.02, the growth [2, 10] was 0.22 ± 0.0036 and the growth [2, 11] was 0.137 ± 0.0016. It also gave a growth [3, 12] of 0.416 ± 0.018, a growth [3, 13] of 0.404 ± 0.047 and a growth [4, 14] of 0.202 ± 0.011. For the same compound, the growth [4, 15] was 0.246 ± 0.0077, the growth [5] was 0.478 ± 0.035 and the growth [6, 16] was 0.41 ± 0.01. It also gave a growth [6, 17] of 0.358 ± 0.022.
Nc1c2c(nc3ccccc13)CCCC2 [Tacrine hydrochloride] gave a growth [1] of 0.22 ± 0.0053, a growth [2, 7] of 0.263 ± 0.012 and a growth [2, 8] of 0.248 ± 0.0067. It also gave a growth [2, 9] of 0.214 ± 0.042, a growth [2, 10] of 0.149 ± 0.014 and a growth [2, 11] of 0.168 ± 0.007. For the same compound, the growth [3, 12] was 0.242 ± 0.052, the growth [3, 13] was 0.316 ± 0.076 and the growth [4, 14] was 0.222 ± 0.024. For the same compound, the growth [4, 15] was 0.228 ± 0.014, the growth [5] was 0.513 ± 0.063 and the growth [6, 16] was 0.41 ± 0.01. For the same compound, the growth [6, 17] was 0.37 ± 0.017.
O=C(O)c1ccccc1C(=O)Nc1ccc(S(=O)(=O)Nc2nccs2)cc1 [Phthalylsulfathiazole] was tested, and the growth [1] was 0.245 ± 0.0086, the growth [2, 7] was 0.298 ± 0.011 and the growth [2, 8] was 0.266 ± 0.022. The growth [2, 9] was 0.198 ± 0.02, the growth [2, 10] was 0.184 ± 0.0082 and the growth [2, 11] was 0.166 ± 0.0046. For the same compound, the growth [3, 12] was 0.468 ± 0.023, the growth [3, 13] was 0.445 ± 0.036 and the growth [4, 14] was 0.212 ± 0.016. For the same compound, the growth [4, 15] was 0.239 ± 0.01, the growth [5] was 0.47 ± 0.037 and the growth [6, 16] was 0.405 ± 0.019. For the same compound, the growth [6, 17] was 0.333 ± 0.0071.
With NC[C@H]1O[C@H](O[C@H]2[C@H](O[C@@H]3O[C@H](CO)[C@@H](O)[C@H]3O)[C@@H](O)[C@H](N)C[C@@H]2N)[C@H](N)[C@@H](O)[C@@H]1O [Ribostamycin sulfate salt] the growth [1] was 0.238 ± 0.011, the growth [2, 7] was 0.286 ± 0.0099 and the growth [2, 8] was 0.269 ± 0.0065. It also gave a growth [2, 9] of 0.182 ± 0.025, a growth [2, 10] of 0.201 ± 0.015 and a growth [2, 11] of 0.138 ± 0.0082. It also gave a growth [3, 12] of 0.37 ± 0.013, a growth [3, 13] of 0.458 ± 0.012 and a growth [4, 14] of 0.218 ± 0.023. It also gave a growth [4, 15] of 0.226 ± 0.016, a growth [5] of 0.549 ± 0.058 and a growth [6, 16] of 0.42 ± 0.011. It also gave a growth [6, 17] of 0.366 ± 0.012.
With CCCCOc1ccc(OCCCN2CCOCC2)cc1 [Pramoxine hydrochloride] the growth [1] was 0.199 ± 0.0084, the growth [2, 7] was 0.268 ± 0.018 and the growth [2, 8] was 0.263 ± 0.011. For the same compound, the growth [2, 9] was 0.195 ± 0.013, the growth [2, 10] was 0.146 ± 0.0024 and the growth [2, 11] was 0.163 ± 0.0035. It also gave a growth [3, 12] of 0.362 ± 0.03, a growth [3, 13] of 0.403 ± 0.022 and a growth [4, 14] of 0.183 ± 0.014. For the same compound, the growth [4, 15] was 0.226 ± 0.0093, the growth [5] was 0.425 ± 0.028 and the growth [6, 16] was 0.408 ± 0.0076. It also gave a growth [6, 17] of 0.332 ± 0.011.
CNCCC(Oc1ccc(C(F)(F)F)cc1)c1ccccc1 (stereo unspecified) [Fluoxetine hydrochloride] gave a growth [1] of 0.129 ± 0.0027, a growth [2, 7] of 0.0669 ± 0.0012 and a growth [2, 8] of 0.133 ± 0.0068. The growth [2, 9] was 0.0693 ± 0.0015, the growth [2, 10] was 0.0486 ± 0.00026 and the growth [2, 11] was 0.05543 ± 0.00047. It also gave a growth [3, 12] of 0.0984 ± 0.0045, a growth [3, 13] of 0.086 ± 0.016 and a growth [4, 14] of 0.142 ± 0.036. The growth [4, 15] was 0.132 ± 0.0058, the growth [5] was 0.118 ± 0.11 and the growth [6, 16] was 0.411 ± 0.011. It also gave a growth [6, 17] of 0.0614 ± 0.0047.
Work on NC(=O)c1cnccn1 [Pyrazinamide] yielded a growth [1] of 0.244 ± 0.0055, a growth [2, 7] of 0.284 ± 0.01 and a growth [2, 8] of 0.267 ± 0.0063. The growth [2, 9] was 0.208 ± 0.03, the growth [2, 10] was 0.185 ± 0.007 and the growth [2, 11] was 0.14 ± 0.0018. For the same compound, the growth [3, 12] was 0.289 ± 0.057, the growth [3, 13] was 0.382 ± 0.11 and the growth [4, 14] was 0.195 ± 0.029. It also gave a growth [4, 15] of 0.209 ± 0.019, a growth [5] of 0.538 ± 0.071 and a growth [6, 16] of 0.421 ± 0.013. For the same compound, the growth [6, 17] was 0.366 ± 0.015.
CCN(CC)CCNc1ccc(CO)c2sc3ccccc3c(=O)c12 [Hycanthone] was tested, and the growth [1] was 0.0743 ± 0.0024, the growth [2, 7] was 0.0851 ± 0.0084 and the growth [2, 8] was 0.0559 ± 0.00057. For the same compound, the growth [2, 9] was 0.1 ± 0.0034, the growth [2, 10] was 0.0552 ± 0.00075 and the growth [2, 11] was 0.0769 ± 0.0069. It also gave a growth [3, 12] of 0.0901 ± 0.025, a growth [3, 13] of 0.075 ± 0.0065 and a growth [4, 14] of 0.21 ± 0.027. It also gave a growth [4, 15] of 0.163 ± 0.01, a growth [5] of 0.377 ± 0.0077 and a growth [6, 16] of 0.365 ± 0.042. For the same compound, the growth [6, 17] was 0.232 ± 0.033.
Compound CC1(C)[C@@H](OC(=O)CCC(=O)O)CC[C@]2(C)[C@H]3C(=O)C=C4[C@@H]5C[C@@](C)(C(=O)O)CC[C@]5(C)CC[C@@]4(C)[C@]3(C)CC[C@@H]12 [Carbenoxolone disodium salt] has a growth [1] of 0.248 ± 0.007, a growth [2, 7] of 0.275 ± 0.004 and a growth [2, 8] of 0.2609 ± 0.0019. It also gave a growth [2, 9] of 0.319 ± 0.0044, a growth [2, 10] of 0.213 ± 0.0028 and a growth [2, 11] of 0.201 ± 0.0016. The growth [3, 12] was 0.325 ± 0.15, the growth [3, 13] was 0.251 ± 0.006 and the growth [4, 14] was 0.196 ± 0.018. It also gave a growth [4, 15] of 0.225 ± 0.012, a growth [5] of 0.426 ± 0.03 and a growth [6, 16] of 0.405 ± 0.019. For the same compound, the growth [6, 17] was 0.37 ± 0.0045.

From the supplement of paper PMC9262897, “Low-cost anti-mycobacterial drug discovery using engineered E. coli” (Nature Communications, 2022)
